This passage reports Potency results from PubChem BioAssay (NCATS).

Records with an inconclusive call do not appear. Where a call stands in place of a potency, no number is given. The source made the active and inactive calls. Calls follow the shape of the dose curve; as a rule, active = well fitted inhibition curve with a large enough effect; inconclusive = small, poorly fitted or top-dose-only effect; inactive = no such curve, though single readings can be large or run the other way.
Potency is read from the fitted curve at half-maximal effect.

N-terminal Xaa-Pro-Lys N-methyltransferase 1 (Homo sapiens), sequence (Q9BV86 whole entry, looked up): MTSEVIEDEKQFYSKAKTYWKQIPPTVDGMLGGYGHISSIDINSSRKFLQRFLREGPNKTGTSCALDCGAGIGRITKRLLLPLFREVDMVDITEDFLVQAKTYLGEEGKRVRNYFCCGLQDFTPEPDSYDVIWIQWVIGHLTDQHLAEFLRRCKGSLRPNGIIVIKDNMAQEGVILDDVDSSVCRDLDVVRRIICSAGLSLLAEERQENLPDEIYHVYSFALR

This test has as its target N-terminal Xaa-Pro-Lys N-methyltransferase 1 (Homo sapiens) (UniProt Q9BV86). The test can be described thus: qHTS Assay for Inhibitors of N-terminal methyltransferase 1 (NTMT1): LOPAC validation of the NTMT1 SAHH-coupled ThioGlo3 Assay (AID 1347143).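 Also: SAH from peptide methylation measured as thiol fluorescence via SAHH coupling and ThioGlo3; nearly all actives have a fitted effect of over 70% in size.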 To be noted: recombinant NTMT1, SAHH-coupled ThioGlo3 fluorescence; series mostly up to 114 µM. Put shortly: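 Steps: dispense 125nM NTMT1; pin-transfer test compounds at several concentrations, with 1uM RCC1-6 peptide as control; incubate 1 min; start with reagent holding 100uM SAM, 10uM SAHH, 15uM ThioGlo3; read at 0 and 30 min.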
Turning to `CC(C)(C)c1o[nH]c(=O)c1CC(N)C(=O)O` (configuration not stated), the Potency entry was “inactive”.
Regarding `CCCN1CC[C@@H]2c3cc(O)ccc3CC[C@@H]21`, the Potency entry was “inactive”.
The result for `CC(=O)NBr` reads “inactive”; that for `CC(=O)c1c(O)c(C)c(O)c(Cc2c(O)c3c(c(C(=O)/C=C/c4ccccc4)c2O)OC(C)(C)C=C3)c1O`, 50.1 µM (active); that for `O=C1C=CC(=O)C=C1`, “inactive”.
Consider `CCn1cnc2c(Nc3cccc(Cl)c3)nc(N[C@@H]3CCCC[C@@H]3N)nc21`, for which the Potency was 8.91 µM (active).
Take `CCCN1CCc2cccc3c2[C@H]1Cc1ccc(O)c(O)c1-3`: the Potency was 15.8 µM (active).
Take `CC1(C(=O)O)C2CCC(O2)C1(C)C(=O)O` (configuration not stated): the Potency result is “inactive”.
For the compound `C[N+](C)(C)CC#CCN1CCCC1=O`, the Potency is 28.2 µM (active).
Regarding `CC(C)NP(=O)(NC(C)C)OP(=O)(NC(C)C)NC(C)C`, the Potency result was “inactive”.
Turning to `N[C@@]1(C(=O)O)CC[C@@H](C(=O)O)C1`, the Potency entry was “inactive”.
In the case of `COc1ccc2c(c1)C13CCCCC1C(C2)N(C)CC3` (configuration not stated), the Potency entry is “inactive”.
The same measure for `O=[N+]([O-])/C=C/c1ccc2c(c1)OCO2`: 39.8 µM (active); for `CP(=O)(O)C1=CCNCC1`: “inactive”; for `NNC(=O)c1ccc(O)cc1`: “inactive”.
As to `CC12NC(Cc3ccccc31)c1ccccc12` (configuration not stated), the Potency result was “inactive”.
The same measure for `C[C@H](N)Cc1cccc(C(F)(F)F)c1`: “inactive”; for `NCC(O)c1cc(O)c(O)cc1F` (configuration not stated): 56.2 µM (active).
Take `Cc1cc([C@@H]2CCCN2C)on1`: the Potency entry is “inactive”.
The result for `c1ccc2c(N3CCNCC3)cccc2c1` reads 50.1 µM (active); that for `CN(C(=O)Cc1ccc(Cl)c(Cl)c1)C(CN1CCCC1)c1cccc(OCC(=O)O)c1` (configuration not stated), “inactive”.
With `CCCN(CCC)C1Cc2cc(OC)c(OC)cc2C1`, the Potency result is “inactive”.
